The structures appear in SMILES notation. Several values for one entry are separate records, joined by “and”; a condition that tells them apart may be missing. Identical values can stand only once. Records with an inconclusive call do not appear. Activity calls are given as the source filed them. Unless noted, calls come from the whole dose curve; as a rule, active = well fitted curve in the direction sought with a large enough effect; inconclusive = small, poorly fitted or top-dose-only effect, or another doubt; inactive = no such curve, though single readings can be large; an effect the other way counts as inactive or inconclusive.

Assay [1] in a line: AP1 Signaling Pathway (AID 357; active = well fitted curve in either direction with a large enough effect, not every such curve was filed as active;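 note: ME-180 reporter cells stimulated with EGF at its EC50 level; % is set by controls: 0 for no effect and ±100 for the full control effect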). In a few lines: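 Titration-series screen for positive or negative modulators of EC50 EGF-induced signaling in ME-180 cells carrying an AP-1-driven beta-lactamase reporter. After 5 hours at 37 degrees Celsius, CCF4 460nm/530nm emission ratio gave %Activity; AC50 values derived.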
Assay [2] can be described thus: NFAT Signaling Pathway (AID 444; active = well fitted curve in either direction with a large enough effect, not every such curve was filed as active;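 note: carbachol stimulus at about its EC50 of 1 µM final; % is set by controls: 0 for no effect and ±100 for the full control effect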). Particulars: Jurkat NFAT-bla M1, carbachol, beta-lactamase ratio, 5 h. In a few lines:
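Jurkat cells carrying an NFAT-driven β-lactamase reporter and co-transfected muscarinic M1 receptor were treated with compound plus carbachol (1 uM final, an EC50 level) for 5 h at 37 °C. CCF4 loading followed for 1 h at RT; 460/530 nm ratio gave %activity.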

A short description of assay [3]: Stat Signaling Pathway (AID 446; active = well fitted curve in either direction with a large enough effect, not every such curve was filed as active;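 note: ME-180 cervical cancer cells given 40 pM IL-6 alongside compound; SIE-controlled beta-lactamase reporter measured as 460/530 nm FRET emission ratio; % is set by controls: 0 for no effect and ±100 for the full control effect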). In outline:
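Normalization used AC90 stimulation (300 pM IL-6) and AC90 inhibition (125 nM pan-JAK inhibitor at 40 pM IL-6). The underlying signal is SIE-driven beta-lactamase in ME-180 cells after 5 h IL-6 exposure with compound.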

For assay [4], the target named is Glucocorticoid receptor (Homo sapiens) (UniProt P04150). Put plainly: GR-GFP Redistribution (AID 450;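 active = compounds whose dose series gives a full or clear partial fitted curve of increased nuclear translocation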; note: potency is the fitted concentration of half-maximal effect). Particulars: U2OS GR-GFP nuclear translocation, laser cytometry, 2 h.
The target is the same in assay [5]. In words: GR-EFC Redistribution (AID 451; calls by dose curve; note: potency is the fitted concentration of half-maximal effect). Particulars: CHO-K1 GR-EFC translocation, beta-gal luminescence, 2 h. In outline:
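CHO-K1 cells stably expressing nuclear-localized β-gal enzyme acceptor and GR fused C-terminally to the enzyme donor fragment; ligand-driven nuclear translocation restores β-gal by complementation. Compounds titrated up to 46 uM final, 2 h at 37 °C; luminescence read.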

Assay [6] addresses Guanine nucleotide-binding protein G(i) subunit alpha-1 (Homo sapiens) (UniProt P63096). In words: qHTS Assay for Inhibitors of RGS12 GoLoco Motif Activity (Green Fluorophore) (AID 879).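 Note: 0% = labeled peptide with Gαi1 and full inhibition = labeled peptide alone without protein; negative values mean loss of peptide binding seen as reduced polarization.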 In outline: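 A drop in FITC polarization marked displacement of the FITC-tagged RGS12 GoLoco peptide (10 nM) from Gαi1 (50 nM). Compounds were incubated 10 min at room temperature in Tris pH 7.5 buffer containing 150 mM NaCl, 0.1 mM GDP and 0.05% NP40; unlabeled peptide titration served as control.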
For orientation: In qHTS, concentration-response curves come from the screen itself.

The target in assay [7] is Cytochrome P450 3A4 (Homo sapiens) (UniProt P08684). In words: qHTS Assay for Activators of Cytochrome P450 3A4 (AID 885). Note: nearly all actives have a fitted effect of over 65% in size. In outline:
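Human CYP3A4 dealkylates Luciferin-PPXE to luciferin, which luciferase detection converts to light. Substrate was at its KM (25uM), buffer 200mM KPO4, reaction 60 min at RT.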

Assay [8] has as its target Cytochrome P450 2D6 (Homo sapiens) (UniProt P10635). Put plainly: qHTS Assay for Inhibitors and Substrates of Cytochrome P450 2D6 (AID 891). Note: nearly all actives have a fitted effect of over 60% in size. Note: potency is the fitted concentration of half-maximal effect. In a few lines: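 Luminescent read-out of luciferin formed by 5 nM human CYP2D6 demethylating 30 uM Luciferin-ME EGE (Km level) over 60 min at room temperature after NADPH regeneration addition. Data normalized to full inhibition by 1.43 uM quinidine.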

Assay [9] has as its target Pyruvate kinase (Leishmania mexicana) (UniProt Q27686). Put plainly: qHTS Validation Assay for Inhibitors of Leishmania Mexicana Pyruvate Kinase (AID 945).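 Note: 0% = DMSO only neutral control wells.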 In outline:
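LmPYK E451W 0.2 nM; 0.5 mM PEP, 0.1 mM ADP, 7 mM MgCl2, 50 mM KCl, imidazole pH 7.2, 0.01% Tween 20, 0.05% BSA; 1 h RT; PKLight luminescence; DMSO-normalized.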

Assay [10] deals with Alpha-galactosidase (Coffea arabica) (UniProt Q42656). In words: Counterscreen for Glucocerebrosidase Inhibitors: qHTS Assay for Coffee Bean alpha-Galactosidase at pH 4.5 (AID 957).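 Note: plate controls were enzyme alone for no effect and no enzyme for full effect.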 In outline: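 Quantitative HTS of compounds (0.7 nM to 77 uM) against coffee bean alpha-galactosidase at pH 4.5, measuring 4-methylumbelliferone fluorescence released from 80 uM substrate.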
Sequence of Alpha-galactosidase (Coffea arabica) (Q42656 whole entry, looked up): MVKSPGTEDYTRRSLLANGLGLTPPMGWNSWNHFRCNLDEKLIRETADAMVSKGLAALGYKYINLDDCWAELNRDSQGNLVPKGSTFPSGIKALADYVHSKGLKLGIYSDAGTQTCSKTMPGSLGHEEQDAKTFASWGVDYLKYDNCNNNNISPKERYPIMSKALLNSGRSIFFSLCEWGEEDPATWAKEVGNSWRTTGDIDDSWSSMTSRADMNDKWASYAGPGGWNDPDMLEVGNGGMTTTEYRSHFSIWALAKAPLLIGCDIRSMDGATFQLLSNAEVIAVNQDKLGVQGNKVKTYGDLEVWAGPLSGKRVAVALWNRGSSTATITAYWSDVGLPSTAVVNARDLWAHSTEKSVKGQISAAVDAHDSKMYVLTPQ
Background: A counterscreen serves to expose hits that act by an unwanted route or on another target.

The target of assay [11] is Alpha-galactosidase A (Homo sapiens) (UniProt P06280). Put plainly: Counterscreen for Glucocerebrosidase Inhibitors: qHTS Assay for Human alpha-Galactosidase at pH 4.5 (AID 992). Note: 0% is about no effect. In a few lines:
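Steps: enzyme (2 nM final), then compound across 0.7 nM to 77 uM, then 80 uM fluorogenic galactopyranoside substrate; incubate 20 min at room temperature; quench at pH 10; measure fluorescence at 365/440 nm.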

Assay [12] has as its target DNA dC->dU-editing enzyme APOBEC-3G (Homo sapiens) (UniProt Q9HC16). Put plainly: qHTS for inhibitors of Vif-A3G interactions: Validation (AID 588379). Note: 0% is about no effect. In a few lines:
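Yellow fluorescence (Ex 488, Em 500-530) of Vif-coexpressing HeLa A3G-eYFP cells, scanned by Acumen cytometer, reports blocked A3G degradation. Cells plated at 700/well overnight at 37 deg C before compound addition, then a further overnight compound incubation at 37 deg C.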

For assay [13], the system named is Zika virus NS2B-NS3 protease. In words: Primary screen GU AMC qHTS for Zika virus inhibitors (AID 1347154).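 Note: 0% = no-inhibitor control and -100% = no-enzyme control; nearly all actives have a fitted effect of over 70% in size.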 In outline:
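Unlinked Zika NS2B hydrophilic domain/NS3 protease domain noncovalent complex (25 nM final) in 10 mM Tris-HCl pH 8.0, 0.01% Tween 20, with AMC peptide substrate. Fluorescence (ex 340, em 450 nm) change over 15 min, room temperature; percent inhibition fitted to 4-parameter Hill equation.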

Assay [14] can be described thus: Primary qHTS for small molecule stabilizers of the endoplasmic reticulum resident proteome: Secreted ER Calcium Modulated Protein (SERCaMP) assay (AID 1508630). Note: % is set by controls: 0 for no effect and ±100 for the full control effect. In outline: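 The SH-SY5Y reporter protocol was run at 3 concentrations up to 38.3 uM (primary) or 11 concentrations (follow-up): 16 h compound, 100 nM thapsigargin for 4 h, then extracellular luciferase luminescence.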

Assay [15] addresses 3',5'-cyclic-AMP phosphodiesterase 4B (Homo sapiens) (UniProt Q07343). Put plainly: qHTS Assay for Inhibitors of PDE-IV (AID 607; active = well fitted activation curve with a large enough effect in the main read-out, with a control signal flat, not every such curve was filed as active; note: potency is the fitted concentration of half-maximal effect). In a few lines:
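HEK293 ACTOne cells with CNG channel (1000/well), endogenous PDE4; membrane potential dye, compounds up to 22.9 uM final. Fluorescence Ex 535/Em 590; RO 20-1724 (100 uM final) as reference.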

For assay [16], the target named is Ubiquitin carboxyl-terminal hydrolase 1 (Homo sapiens) (UniProt O94782). In words: Inhibitors of USP1/UAF1: Pilot qHTS (AID 504865).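 Note: rhodamine fluorescence freed from ubiquitin-rhodamine substrate followed over time; top concentration of the series differs between compounds; % is set by controls: 0 for no effect and ±100 for the full control effect; nearly all actives have a fitted effect of over 35% in size.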 In a few lines:
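Deubiquitinase activity followed as kinetic rhodamine fluorescence release from 150 nM Ub-Rho. 1 nM USP1/UAF1 with compound, after 15 min room-temperature preincubation, in HEPES pH 7.8 buffer containing TCEP, EDTA, BSA and Tween-20.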

In assay [17] the target is Mitogen-activated protein kinase 10 (Mus musculus) (UniProt Q61831). In words: JNK3 AlphaScreen Assay (AID 530; active = well fitted curve in either direction with a large enough effect, not every such curve was filed as active). In outline: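 Biotinylated GST-cJun(1-79) served as substrate for JNK3 in HepG2 lysates stimulated with IL-1beta and TNF-alpha. ATP was 10 uM final, pH 7.6. Ser73 phosphorylation was quantified by AlphaScreen (680 nm excitation).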
On the technique in general: Alpha assays give light when donor and acceptor beads are brought close together.

The target of assay [18] is Cytochrome P450 1A2 (Homo sapiens) (UniProt P05177). Put plainly: p450-cyp1a2 (AID 410; calls by dose curve; note: potency is the fitted concentration of half-maximal effect;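 for activity change, negative = inhibition: -100% = full effect of reference inhibitor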). In outline:
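Read-out is luminescence from luciferin produced by CYP1A2 demethylation of Luciferin-ME (100uM, at Km). Detection reagent stopped the 60 min NADPH-dependent reaction; signals were normalized to 57 uM furafylline.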

Assay [19] is described as follows: qHTS Assay for Lipid Storage Modulators (AID 1519; calls by dose curve). Particulars: Drosophila S3 cells, BODIPY lipid droplet/cell ratio, laser cytometry, cells loaded with oleic acid; for activity change, negative = inhibition: at 57.5 µM (top of the series). In outline: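 Cells seeded at 5,000 per well were treated with compounds over a concentration series and loaded with oleic acid (400 uM, as added). Lipid droplet fluorescence (488 nm excitation, 500-530 nm channel) was read by laser-scanning cytometry and normalized to 20 uM Triacsin C.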

The target of assay [20] is Cytochrome P450 3A4 (Homo sapiens) (UniProt P08684). In words: qHTS Assay for Inhibitors and Substrates of Cytochrome P450 3A4 (AID 884). Note: % is set by controls: 0 for no effect and ±100 for the full control effect; nearly all actives have a fitted effect of over 50% in size. In outline: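 Luminescent readout of luciferin produced by CYP3A4 (20 nM) dealkylation of Luciferin-PPXE, 25 uM (its KM). NADPH-driven reaction ran 60 min at RT after 10 min compound preincubation; data scaled to 57 uM ketoconazole as 100% inhibition.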
Sequence of Cytochrome P450 3A4 (Homo sapiens) (P08684 whole entry, looked up): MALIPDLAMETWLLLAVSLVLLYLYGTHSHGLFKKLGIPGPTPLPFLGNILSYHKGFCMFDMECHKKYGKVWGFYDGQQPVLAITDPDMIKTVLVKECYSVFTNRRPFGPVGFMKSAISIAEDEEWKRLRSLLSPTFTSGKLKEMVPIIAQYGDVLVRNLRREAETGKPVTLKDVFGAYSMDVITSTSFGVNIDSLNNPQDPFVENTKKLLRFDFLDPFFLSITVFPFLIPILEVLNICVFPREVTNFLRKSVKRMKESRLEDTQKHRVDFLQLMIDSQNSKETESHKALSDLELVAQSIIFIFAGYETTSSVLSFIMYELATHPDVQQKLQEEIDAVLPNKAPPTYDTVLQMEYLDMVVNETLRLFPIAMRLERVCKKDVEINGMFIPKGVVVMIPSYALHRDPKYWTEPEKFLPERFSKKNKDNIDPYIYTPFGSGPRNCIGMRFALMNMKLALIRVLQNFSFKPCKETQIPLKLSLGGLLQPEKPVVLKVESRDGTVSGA

[21] abbreviates: measured here: cell count channel max response.
Where [22] appears, read: measured here: lipid channel max response.

Sequence of DNA dC->dU-editing enzyme APOBEC-3G (Homo sapiens) (Q9HC16 whole entry, looked up): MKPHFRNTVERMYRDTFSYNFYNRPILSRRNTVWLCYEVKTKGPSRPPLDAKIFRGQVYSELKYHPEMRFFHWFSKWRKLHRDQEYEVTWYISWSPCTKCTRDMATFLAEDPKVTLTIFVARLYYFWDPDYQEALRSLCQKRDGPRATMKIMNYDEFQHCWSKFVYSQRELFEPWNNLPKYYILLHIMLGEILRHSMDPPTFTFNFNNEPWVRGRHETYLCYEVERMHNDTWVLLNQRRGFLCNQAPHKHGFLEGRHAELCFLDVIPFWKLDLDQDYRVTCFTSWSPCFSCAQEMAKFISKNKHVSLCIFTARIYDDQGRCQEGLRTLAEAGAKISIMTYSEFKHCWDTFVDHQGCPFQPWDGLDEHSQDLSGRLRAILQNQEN
Sequence of Pyruvate kinase (Leishmania mexicana) (Q27686 2-499 E452W): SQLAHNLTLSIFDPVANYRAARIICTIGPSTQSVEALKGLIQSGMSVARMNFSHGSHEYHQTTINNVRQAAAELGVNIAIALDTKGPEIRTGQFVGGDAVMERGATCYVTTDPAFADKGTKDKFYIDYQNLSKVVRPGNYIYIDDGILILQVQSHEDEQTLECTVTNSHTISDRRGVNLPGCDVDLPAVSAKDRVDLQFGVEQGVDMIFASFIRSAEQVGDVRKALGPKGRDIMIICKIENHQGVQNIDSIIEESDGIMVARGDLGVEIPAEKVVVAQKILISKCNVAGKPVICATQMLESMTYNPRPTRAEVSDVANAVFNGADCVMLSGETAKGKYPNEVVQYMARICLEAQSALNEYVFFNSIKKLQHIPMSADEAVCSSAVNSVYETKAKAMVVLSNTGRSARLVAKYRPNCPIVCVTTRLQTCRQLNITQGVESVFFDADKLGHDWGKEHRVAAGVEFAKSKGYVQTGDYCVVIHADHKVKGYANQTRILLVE
Sequence of Alpha-galactosidase A (Homo sapiens) (P06280 whole entry, looked up): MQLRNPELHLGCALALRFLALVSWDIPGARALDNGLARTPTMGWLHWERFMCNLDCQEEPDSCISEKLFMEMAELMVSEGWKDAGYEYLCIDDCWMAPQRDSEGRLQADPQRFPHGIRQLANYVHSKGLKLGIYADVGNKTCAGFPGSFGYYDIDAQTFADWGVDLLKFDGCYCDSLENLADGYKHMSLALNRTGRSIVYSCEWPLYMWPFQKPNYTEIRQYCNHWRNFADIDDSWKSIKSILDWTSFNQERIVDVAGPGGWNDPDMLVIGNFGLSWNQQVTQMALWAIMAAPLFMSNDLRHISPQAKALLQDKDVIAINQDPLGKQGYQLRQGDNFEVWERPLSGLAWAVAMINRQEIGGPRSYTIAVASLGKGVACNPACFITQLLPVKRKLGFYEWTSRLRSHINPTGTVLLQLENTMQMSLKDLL
Sequence of Cytochrome P450 1A2 (Homo sapiens) (P05177 whole entry, looked up): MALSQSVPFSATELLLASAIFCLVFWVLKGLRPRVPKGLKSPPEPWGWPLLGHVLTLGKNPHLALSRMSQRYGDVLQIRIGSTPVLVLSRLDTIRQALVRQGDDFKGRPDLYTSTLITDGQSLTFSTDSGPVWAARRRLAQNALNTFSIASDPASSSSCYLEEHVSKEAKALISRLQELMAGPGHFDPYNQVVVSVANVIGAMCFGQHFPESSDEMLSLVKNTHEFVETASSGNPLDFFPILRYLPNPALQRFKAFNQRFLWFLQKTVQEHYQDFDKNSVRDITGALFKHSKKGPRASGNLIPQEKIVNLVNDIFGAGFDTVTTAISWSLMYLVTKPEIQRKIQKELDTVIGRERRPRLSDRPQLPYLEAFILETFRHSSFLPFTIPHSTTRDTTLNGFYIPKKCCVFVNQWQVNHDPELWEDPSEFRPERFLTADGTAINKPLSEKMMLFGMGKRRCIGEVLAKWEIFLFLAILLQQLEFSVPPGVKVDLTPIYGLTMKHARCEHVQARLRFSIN
Sequence of 3',5'-cyclic-AMP phosphodiesterase 4B (Homo sapiens) (Q07343 whole entry, looked up): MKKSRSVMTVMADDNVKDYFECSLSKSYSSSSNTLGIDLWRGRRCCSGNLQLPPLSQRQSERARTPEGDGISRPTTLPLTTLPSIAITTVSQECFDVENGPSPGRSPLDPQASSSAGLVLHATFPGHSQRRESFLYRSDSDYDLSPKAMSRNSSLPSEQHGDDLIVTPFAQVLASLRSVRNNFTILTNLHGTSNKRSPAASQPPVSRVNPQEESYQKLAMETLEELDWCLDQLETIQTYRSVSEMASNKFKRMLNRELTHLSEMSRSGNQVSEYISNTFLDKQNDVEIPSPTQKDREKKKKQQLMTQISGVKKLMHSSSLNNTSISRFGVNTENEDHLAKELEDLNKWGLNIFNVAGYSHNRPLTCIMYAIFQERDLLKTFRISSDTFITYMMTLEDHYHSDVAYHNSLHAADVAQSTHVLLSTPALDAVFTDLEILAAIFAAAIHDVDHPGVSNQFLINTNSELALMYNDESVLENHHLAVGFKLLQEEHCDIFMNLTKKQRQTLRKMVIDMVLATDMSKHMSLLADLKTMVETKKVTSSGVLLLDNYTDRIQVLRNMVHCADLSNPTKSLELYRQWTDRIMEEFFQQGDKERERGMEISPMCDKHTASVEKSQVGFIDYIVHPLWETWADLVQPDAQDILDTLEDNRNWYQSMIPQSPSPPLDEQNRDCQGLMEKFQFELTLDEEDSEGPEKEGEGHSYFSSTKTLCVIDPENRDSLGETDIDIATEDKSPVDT
Sequence of Cytochrome P450 2D6 (Homo sapiens) (P10635 whole entry, looked up): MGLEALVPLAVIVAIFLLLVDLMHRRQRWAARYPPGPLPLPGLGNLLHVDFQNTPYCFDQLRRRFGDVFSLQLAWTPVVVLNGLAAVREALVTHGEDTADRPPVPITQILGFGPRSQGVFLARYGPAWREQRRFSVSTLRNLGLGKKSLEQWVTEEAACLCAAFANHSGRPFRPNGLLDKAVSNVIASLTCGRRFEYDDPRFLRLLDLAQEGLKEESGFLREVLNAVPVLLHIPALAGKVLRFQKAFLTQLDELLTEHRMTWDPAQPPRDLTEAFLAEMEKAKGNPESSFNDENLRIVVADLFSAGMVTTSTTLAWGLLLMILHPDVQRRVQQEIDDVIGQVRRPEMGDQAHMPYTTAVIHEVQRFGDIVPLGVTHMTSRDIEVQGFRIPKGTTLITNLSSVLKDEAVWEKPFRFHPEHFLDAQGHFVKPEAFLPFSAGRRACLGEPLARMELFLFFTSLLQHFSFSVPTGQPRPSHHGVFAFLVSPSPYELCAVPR
Sequence of Guanine nucleotide-binding protein G(i) subunit alpha-1 (Homo sapiens) (P63096 whole entry, looked up): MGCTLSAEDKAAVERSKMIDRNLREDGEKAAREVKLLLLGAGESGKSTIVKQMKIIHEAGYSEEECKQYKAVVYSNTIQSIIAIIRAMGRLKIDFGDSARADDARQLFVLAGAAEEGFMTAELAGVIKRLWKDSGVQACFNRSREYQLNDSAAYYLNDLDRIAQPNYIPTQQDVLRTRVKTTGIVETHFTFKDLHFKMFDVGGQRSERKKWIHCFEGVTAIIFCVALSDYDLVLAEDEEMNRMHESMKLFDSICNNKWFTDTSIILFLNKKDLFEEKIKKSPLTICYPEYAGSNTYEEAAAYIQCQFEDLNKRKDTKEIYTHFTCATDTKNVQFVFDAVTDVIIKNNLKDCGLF

Consider `CN1[C@@H]2CC[C@H]1CC(O[C@@H](c1ccccc1)c1ccc(Cl)cc1)C2` (stereo partly drawn), for which the call in assay [1], in [3], in [6], in [9], in [10] and in assay [11] was inactive. Also, the activity change, negative = inhibition in [2] (at 38 µM (top of the series)) was -69.3% (active). In addition, the Potency was > 46 µM (inactive) in [4]; > 46 µM (inactive) in assay [5]; 1.26 µM (active) and 1.58 µM (active) in assay [8]. Besides, the Potency entry in [7], in assay [12], in [13] and in assay [14] was “inactive” in each case.
Take `C[C@H](N)Cc1cnc[nH]1`: the result in [1], in assay [3], in assay [6], in assay [9], in [10] and in [11] was inactive. Besides, the activity change, negative = inhibition in assay [2] (at 38 µM (top of the series)) was 4.34% (inactive). The Potency in assay [4] and in assay [5] was > 46 µM (inactive) in each case. Moreover, the Potency entry in [15], in [16], in assay [12], in [13] and in [14] was “inactive” in each case.
With `C=C1[C@@H](O)C2C=CC[C@H](C)C(=O)[C@@](C)(O)C=C[C@@H](OC(C)=O)[C@@]23C(=O)N[C@H](Cc2ccccc2)[C@@H]3[C@@H]1C` (stereo partly drawn), the Potency in [5] was > 46 µM (inactive). In addition, in assay [17], the compound was called inactive. Also, the Potency result in [15], in assay [7], in assay [12], in assay [13] and in assay [14] was “inactive” in each case.
For the compound `c1ccc(C[C@@H](c2ccccc2)N2CCCCC2)cc1`, the Potency is 15.8 µM (active) in [18]; > 46 µM (inactive) in assay [4]; > 46 µM (inactive) in assay [5]; 4.77 µM (active) in [15]; 2 µM (active) in [8]. Moreover, the compound was called inactive in assay [17]. Moreover, the Potency entry in [7], in assay [12] and in assay [13] was “inactive” throughout. Further, the activity change, negative = inhibition in assay [19] is -5.07% (inactive). Moreover, the max response was -11.4% in assay [19] (setting [21]) and -18.1% in assay [19] (setting [22]).
For the compound `CCCCC[C@H]1C(=O)O[C@H](C)[C@H](NC(=O)c2cccc(NC=O)c2O)C(=O)O[C@@H](C)[C@@H]1OC(=O)CC(C)C`, in [13], the Potency result is “inactive”.
For `CCN1C[C@]2(COC(=O)c3ccccc3N3C(=O)C[C@H](C)C3=O)CC[C@H](OC)[C@@]34[C@@H]5C[C@H]6[C@H](OC)[C@H]5[C@](O)(C[C@@H]6OC)[C@@](O)([C@@H](OC)[C@@H]23)[C@@H]14`, the Potency in assay [4] and in [5] was > 46 µM (inactive) in each case. For the same compound, the Potency result in assay [12] and in assay [13] was “inactive” each time.
For the compound `CC[N+](CC)(CCCNC1=CC(=O)C(NCCC[N+](CC)(CC)Cc2ccccc2)=CC1=O)Cc1ccccc1`, the Potency in assay [4] and in assay [5] was > 46 µM (inactive) throughout. Besides, the Potency entry in assay [12] and in [13] was “inactive” each time.
Take `CNCCc1c[nH]c2ccccc12`: the outcome in assay [1] and in assay [3] was inactive. In addition, in [2] (at 17.2 µM (top of the series)), the activity change, negative = inhibition is -6.51% (inactive). Further, the Potency in assay [4] was > 20.6 µM (inactive).
Turning to `O=C1CC[C@@]2(O)[C@H]3Cc4ccc(O)c5c4C2(CCN3CC2CC2)[C@H]1O5`, the Potency result in assay [13] was “inactive”.
`CC(C)(C)NC[C@@H](O)COc1cccc2[nH]c(C#N)cc12`: the Potency in [5] was > 46 µM (inactive). Moreover, the call in assay [17] was inactive. The Potency result in assay [7], in [16], in assay [12] and in [13] was “inactive” throughout. Further, the activity change, negative = inhibition in [19] was 2.4% (inactive). Besides, the max response in assay [19] (setting [21]) is -20.5%; in [19] (setting [22]) it was -17.5%.
On to `N[C@H](C(=O)O)c1cc(=O)[nH]o1`, for which the result in [1], in assay [17], in assay [6], in [9], in assay [10] and in assay [11] was inactive. In addition, the Potency result in assay [18], in [15], in assay [20], in [8], in [12] and in assay [13] was “inactive” each time. The activity change, negative = inhibition is 2.26% (inactive) in [2] (at 38 µM (top of the series)) and 3.47% (inactive) in [19]. Also, the Potency in assay [4] and in [5] was > 46 µM (inactive) throughout. The max response in [19] (setting [21]) was -3.07%; in assay [19] (setting [22]), -3.59%.

The record behind these values is PubChem BioAssay (NCATS).
